Experimental data published in the supplement of paper PMC10849652.
About 7,900 targets were measured; listed, in parts, are those with a hit and a random draw of the rest. About 0.6% of all pairs of compound and target were hits.

Compound: Cc1ccc(-n2nc(C(C)(C)C)cc2NC(=O)Nc2ccc(OCCN3CCOCC3)c3ccccc23)cc1 [doramapimod]
Assay: log2 fold change, soluble protein after heating vs DMSO (PISA); higher = thermal stabilisation; K562 cells, 10 uM, 30 min; active = over 0.2 and 3.5 SD of the protein, either way, in both replicates (recomputed)
Procedure, shortened: (§1)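 K562 cells at 2×10^6 cells/mL were exposed to 10 μM compound for 30 min, then aliquots were heated for 3 min across 48°C-58°C, pooled, and extracted in PBS containing 0.5% NP-40 at 4°C. The supernatant after 21,000xg for 90 min was taken as soluble protein and measured by TMTpro 16plex LC-MS/MS with channel sums equalised. Thermal stability is reported relative to control samples, with values from duplicates. Fold changes are given on a log2 scale.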

Chain of UniProt Q8WUM4 (Q8WUM4 whole entry, looked up): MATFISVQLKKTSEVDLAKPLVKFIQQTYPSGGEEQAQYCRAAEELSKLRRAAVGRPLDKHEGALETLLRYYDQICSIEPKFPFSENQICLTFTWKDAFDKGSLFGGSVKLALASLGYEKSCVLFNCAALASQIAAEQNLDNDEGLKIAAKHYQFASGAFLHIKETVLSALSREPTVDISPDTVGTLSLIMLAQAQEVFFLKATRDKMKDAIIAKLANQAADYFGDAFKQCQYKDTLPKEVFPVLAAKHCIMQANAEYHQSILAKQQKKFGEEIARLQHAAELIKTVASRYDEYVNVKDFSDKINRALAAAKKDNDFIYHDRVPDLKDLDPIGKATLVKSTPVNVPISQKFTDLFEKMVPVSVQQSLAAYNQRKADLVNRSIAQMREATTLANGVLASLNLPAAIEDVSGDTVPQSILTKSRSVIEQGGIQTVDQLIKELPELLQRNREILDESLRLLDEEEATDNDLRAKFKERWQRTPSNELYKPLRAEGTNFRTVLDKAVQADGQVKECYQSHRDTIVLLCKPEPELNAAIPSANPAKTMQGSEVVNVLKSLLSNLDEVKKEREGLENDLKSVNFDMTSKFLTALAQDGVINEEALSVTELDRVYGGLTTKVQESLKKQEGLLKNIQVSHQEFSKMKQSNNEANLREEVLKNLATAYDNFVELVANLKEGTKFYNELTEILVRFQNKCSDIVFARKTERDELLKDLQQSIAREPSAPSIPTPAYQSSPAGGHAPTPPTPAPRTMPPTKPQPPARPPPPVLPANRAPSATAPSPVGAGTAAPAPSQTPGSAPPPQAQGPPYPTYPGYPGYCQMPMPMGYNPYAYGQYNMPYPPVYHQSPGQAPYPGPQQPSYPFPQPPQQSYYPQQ
Chain of UniProt Q9Y2Y1 (Q9Y2Y1 whole entry, looked up): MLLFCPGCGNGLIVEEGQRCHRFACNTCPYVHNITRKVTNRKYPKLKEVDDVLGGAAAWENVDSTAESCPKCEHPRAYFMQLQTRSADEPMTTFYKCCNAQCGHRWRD
Chain of UniProt Q969N2 (Q969N2 whole entry, looked up): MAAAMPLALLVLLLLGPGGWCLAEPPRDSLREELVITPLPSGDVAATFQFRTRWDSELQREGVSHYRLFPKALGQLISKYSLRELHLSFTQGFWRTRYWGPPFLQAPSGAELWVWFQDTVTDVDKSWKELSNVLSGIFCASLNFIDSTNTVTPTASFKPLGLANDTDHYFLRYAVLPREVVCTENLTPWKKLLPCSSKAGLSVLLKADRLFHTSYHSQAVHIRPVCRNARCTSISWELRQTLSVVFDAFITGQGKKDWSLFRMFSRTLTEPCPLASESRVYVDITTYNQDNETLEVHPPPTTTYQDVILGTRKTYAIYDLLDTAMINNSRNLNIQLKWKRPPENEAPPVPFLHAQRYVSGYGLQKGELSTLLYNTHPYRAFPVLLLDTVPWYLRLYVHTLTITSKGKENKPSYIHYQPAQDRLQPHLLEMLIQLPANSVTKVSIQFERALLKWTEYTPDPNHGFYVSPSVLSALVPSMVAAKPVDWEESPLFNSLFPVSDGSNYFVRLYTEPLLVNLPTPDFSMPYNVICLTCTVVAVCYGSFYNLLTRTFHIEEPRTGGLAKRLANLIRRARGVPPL
Chain of UniProt Q9Y3C6 (Q9Y3C6 whole entry, looked up): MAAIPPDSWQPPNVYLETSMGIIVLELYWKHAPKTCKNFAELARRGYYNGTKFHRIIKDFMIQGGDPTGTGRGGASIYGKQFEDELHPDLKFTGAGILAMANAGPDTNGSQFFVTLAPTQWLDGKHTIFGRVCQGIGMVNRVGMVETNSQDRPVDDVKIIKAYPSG
Chain of UniProt Q9UKL6 (Q9UKL6 whole entry, looked up): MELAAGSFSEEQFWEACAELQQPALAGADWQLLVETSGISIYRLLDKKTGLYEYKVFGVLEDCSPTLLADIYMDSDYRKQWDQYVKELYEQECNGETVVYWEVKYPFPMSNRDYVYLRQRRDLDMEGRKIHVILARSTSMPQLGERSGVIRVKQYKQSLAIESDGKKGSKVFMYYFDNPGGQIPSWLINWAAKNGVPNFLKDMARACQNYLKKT
Chain of UniProt Q99541 (Q99541 whole entry, looked up): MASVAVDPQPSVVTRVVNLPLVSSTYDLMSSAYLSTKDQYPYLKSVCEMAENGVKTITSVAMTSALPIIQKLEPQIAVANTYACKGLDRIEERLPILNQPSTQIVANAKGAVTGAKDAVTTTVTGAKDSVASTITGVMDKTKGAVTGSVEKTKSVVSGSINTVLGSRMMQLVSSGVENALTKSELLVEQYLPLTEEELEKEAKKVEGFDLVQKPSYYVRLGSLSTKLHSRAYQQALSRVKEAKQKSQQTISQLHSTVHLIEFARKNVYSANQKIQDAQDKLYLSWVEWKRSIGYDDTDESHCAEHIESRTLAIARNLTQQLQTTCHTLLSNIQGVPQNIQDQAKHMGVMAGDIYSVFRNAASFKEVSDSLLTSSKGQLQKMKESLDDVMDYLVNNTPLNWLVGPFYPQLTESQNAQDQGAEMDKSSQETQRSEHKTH
Chain of UniProt Q8IZL8 (Q8IZL8 whole entry, looked up): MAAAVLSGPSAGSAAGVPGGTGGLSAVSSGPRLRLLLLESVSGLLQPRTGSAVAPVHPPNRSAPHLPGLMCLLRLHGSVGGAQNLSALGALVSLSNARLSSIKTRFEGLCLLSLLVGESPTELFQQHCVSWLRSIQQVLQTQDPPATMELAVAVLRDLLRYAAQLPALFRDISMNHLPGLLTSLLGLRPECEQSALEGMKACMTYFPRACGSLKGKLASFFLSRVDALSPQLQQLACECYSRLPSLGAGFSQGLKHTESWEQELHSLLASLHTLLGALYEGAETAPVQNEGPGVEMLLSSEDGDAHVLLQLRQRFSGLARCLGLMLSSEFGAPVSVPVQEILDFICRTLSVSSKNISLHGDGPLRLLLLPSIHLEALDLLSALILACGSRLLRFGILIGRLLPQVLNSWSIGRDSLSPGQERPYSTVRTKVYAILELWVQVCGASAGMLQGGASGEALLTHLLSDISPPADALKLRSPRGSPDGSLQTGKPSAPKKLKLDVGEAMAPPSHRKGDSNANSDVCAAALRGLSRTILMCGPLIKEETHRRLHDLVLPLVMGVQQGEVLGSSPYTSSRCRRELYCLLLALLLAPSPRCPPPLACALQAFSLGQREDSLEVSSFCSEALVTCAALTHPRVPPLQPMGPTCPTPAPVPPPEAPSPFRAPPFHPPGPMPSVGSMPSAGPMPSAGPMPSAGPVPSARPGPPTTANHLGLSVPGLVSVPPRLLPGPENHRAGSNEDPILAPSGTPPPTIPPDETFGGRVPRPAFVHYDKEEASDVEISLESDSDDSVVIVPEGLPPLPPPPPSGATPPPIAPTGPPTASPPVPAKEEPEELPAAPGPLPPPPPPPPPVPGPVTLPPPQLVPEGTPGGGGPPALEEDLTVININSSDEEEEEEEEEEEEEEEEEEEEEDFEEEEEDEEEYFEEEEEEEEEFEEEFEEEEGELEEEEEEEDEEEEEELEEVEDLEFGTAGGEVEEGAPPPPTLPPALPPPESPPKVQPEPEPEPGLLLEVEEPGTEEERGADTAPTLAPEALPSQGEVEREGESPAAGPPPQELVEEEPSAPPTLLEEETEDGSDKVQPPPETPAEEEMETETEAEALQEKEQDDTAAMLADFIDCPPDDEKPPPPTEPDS
Chain of UniProt Q5JRX3 (Q5JRX3 whole entry, looked up): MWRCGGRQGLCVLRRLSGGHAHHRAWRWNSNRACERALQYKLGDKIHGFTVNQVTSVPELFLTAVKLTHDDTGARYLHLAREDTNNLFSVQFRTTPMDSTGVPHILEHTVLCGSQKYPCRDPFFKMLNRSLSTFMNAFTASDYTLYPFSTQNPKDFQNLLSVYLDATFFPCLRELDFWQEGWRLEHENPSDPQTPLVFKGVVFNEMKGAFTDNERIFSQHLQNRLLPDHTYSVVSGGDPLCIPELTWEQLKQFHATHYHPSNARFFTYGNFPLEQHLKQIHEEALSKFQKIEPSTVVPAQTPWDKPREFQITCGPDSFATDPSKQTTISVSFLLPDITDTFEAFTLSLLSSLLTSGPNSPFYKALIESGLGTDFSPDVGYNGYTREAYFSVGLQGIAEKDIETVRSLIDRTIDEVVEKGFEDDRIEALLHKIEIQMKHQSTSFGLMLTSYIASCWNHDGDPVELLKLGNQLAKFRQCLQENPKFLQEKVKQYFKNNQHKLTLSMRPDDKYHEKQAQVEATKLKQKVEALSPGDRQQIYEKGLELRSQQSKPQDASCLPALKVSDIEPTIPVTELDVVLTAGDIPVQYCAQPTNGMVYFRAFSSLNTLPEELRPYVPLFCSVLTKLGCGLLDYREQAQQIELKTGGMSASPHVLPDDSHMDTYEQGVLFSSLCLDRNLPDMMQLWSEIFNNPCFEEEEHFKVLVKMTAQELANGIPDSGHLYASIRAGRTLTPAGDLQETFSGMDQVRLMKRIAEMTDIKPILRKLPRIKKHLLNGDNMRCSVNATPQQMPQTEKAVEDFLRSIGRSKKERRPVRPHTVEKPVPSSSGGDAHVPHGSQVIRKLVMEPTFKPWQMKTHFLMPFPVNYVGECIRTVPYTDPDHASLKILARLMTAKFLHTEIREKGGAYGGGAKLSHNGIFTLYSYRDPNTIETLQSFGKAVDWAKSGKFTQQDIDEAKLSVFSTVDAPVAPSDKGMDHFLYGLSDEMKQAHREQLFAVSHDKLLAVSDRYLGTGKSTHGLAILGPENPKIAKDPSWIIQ
Chain of UniProt P49585 (P49585 whole entry, looked up): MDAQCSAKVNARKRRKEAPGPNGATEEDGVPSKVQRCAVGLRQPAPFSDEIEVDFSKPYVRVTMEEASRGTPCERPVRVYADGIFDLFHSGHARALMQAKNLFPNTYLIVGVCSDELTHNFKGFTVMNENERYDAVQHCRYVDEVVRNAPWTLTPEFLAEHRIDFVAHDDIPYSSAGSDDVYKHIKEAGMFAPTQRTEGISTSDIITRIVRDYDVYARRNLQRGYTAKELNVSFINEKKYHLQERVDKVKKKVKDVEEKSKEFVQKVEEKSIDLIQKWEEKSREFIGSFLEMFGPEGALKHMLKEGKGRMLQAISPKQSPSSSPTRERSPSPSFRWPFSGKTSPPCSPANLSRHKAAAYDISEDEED

| Target | log2 fold change |
| --- | --- |
| PPP6R1 (UniProt Q9UPN7) | 0.01 (inactive) |
| PLIN2 (UniProt Q99541) | -0.092 (inactive) |
| PELP1 (UniProt Q8IZL8) | 0.019 (inactive) |
| PCGF2 (UniProt P35227) | -0.089 (inactive) |
| PTPN23 (UniProt Q9H3S7) | -0.002 (inactive) |
| PBK (UniProt Q96KB5) | 0.015 (inactive) |
| POTEI (UniProt P0CG38) | -0.739 (active) |
| PDE4DIP isoform 4 (UniProt Q5VU43) | 0.01 (inactive) |
| PSMD2 (UniProt Q13200) | 0.021 (inactive) |
| PPT2 isoform 3 (UniProt Q9UMR5) | 0.006 (inactive) |
| PLA2G15 (UniProt Q8NCC3) | 0.015 (inactive) |
| PRPF38B (UniProt Q5VTL8) | 0.005 (inactive) |
| PELO (UniProt Q9BRX2) | 0.077 (inactive) |
| PIGT (UniProt Q969N2) | 0.036 (inactive) |
| PRKCQ (UniProt Q04759) | 0.038 (inactive) |
| PDCD6IP (UniProt Q8WUM4) | -0.042 (inactive) |
| PRIM2 (UniProt P49643) | -0.06 (inactive) |
| POLR2B (UniProt P30876) | -0.014 (inactive) |
| PIP4P2 (UniProt Q8N4L2) | -0.032 (inactive) |

| Target | log2 fold change |
| --- | --- |
| PTMA (UniProt P06454) | 0.072 (inactive) |
| POLD3 (UniProt Q15054) | -0.012 (inactive) |
| PCTP (UniProt Q9UKL6) | -0.048 (inactive) |
| PSMC3 (UniProt P17980) | 0.017 (inactive) |
| POLR3K (UniProt Q9Y2Y1) | 0.038 (inactive) |
| PPP2R5C isoform 4 (UniProt Q13362) | -0.06 (inactive) |
| PCYT1A (UniProt P49585) | -0.008 (inactive) |
| PEF1 (UniProt Q9UBV8) | -0.091 (inactive) |
| PITRM1 isoform 2 (UniProt Q5JRX3) | -0.014 (inactive) |
| PURA (UniProt Q00577) | 0.063 (inactive) |
| PPIL1 (UniProt Q9Y3C6) | 0.031 (inactive) |
| PIKFYVE (UniProt Q9Y2I7) | 0.023 (inactive) |
| PNPLA8 (UniProt Q9NP80) | 0.023 (inactive) |
| PNPLA2 (UniProt Q96AD5) | 0.046 (inactive) |
| PGGT1B (UniProt P53609) | -0.028 (inactive) |
| PI4K2A (UniProt Q9BTU6) | 0.015 (inactive) |
| PRPF40A (UniProt O75400) | 0.021 (inactive) |
| POLD1 (UniProt P28340) | -0.018 (inactive) |

Compound: Cc1ccc(C(=O)N(CCCN)[C@@H](c2nc3cc(Cl)ccc3c(=O)n2Cc2ccccc2)C(C)C)cc1 [ispinesib]
Assay: as above
Procedure, shortened: as §1

| Target | log2 fold change |
| --- | --- |
| PPP6R1 (UniProt Q9UPN7) | -0.002 (inactive) |
| PLIN2 (UniProt Q99541) | -2.6 (active) |
| PELP1 (UniProt Q8IZL8) | 0.004 (inactive) |
| PCGF2 (UniProt P35227) | 0.021 (inactive) |
| PTPN23 (UniProt Q9H3S7) | 0.018 (inactive) |
| PBK (UniProt Q96KB5) | -0.066 (inactive) |
| POTEI (UniProt P0CG38) | 0.131 (inactive) |
| PDE4DIP isoform 4 (UniProt Q5VU43) | -0.073 (inactive) |
| PSMD2 (UniProt Q13200) | -0.017 (inactive) |
| PPT2 isoform 3 (UniProt Q9UMR5) | -0.041 (inactive) |
| PLA2G15 (UniProt Q8NCC3) | -0.055 (inactive) |
| PRPF38B (UniProt Q5VTL8) | 0.193 (inactive) |
| PELO (UniProt Q9BRX2) | -0.336 (inactive) |
| PIGT (UniProt Q969N2) | 0 (inactive) |
| PRKCQ (UniProt Q04759) | -0.106 (inactive) |
| PDCD6IP (UniProt Q8WUM4) | -0.14 (inactive) |
| PRIM2 (UniProt P49643) | -0.061 (inactive) |
| POLR2B (UniProt P30876) | -0.048 (inactive) |
| PIP4P2 (UniProt Q8N4L2) | -0.569 (active) |

| Target | log2 fold change |
| --- | --- |
| PTMA (UniProt P06454) | 0.199 (inactive) |
| POLD3 (UniProt Q15054) | -0.123 (inactive) |
| PCTP (UniProt Q9UKL6) | 0.015 (inactive) |
| PSMC3 (UniProt P17980) | -0.024 (inactive) |
| POLR3K (UniProt Q9Y2Y1) | -0.075 (inactive) |
| PPP2R5C isoform 4 (UniProt Q13362) | -0.036 (inactive) |
| PCYT1A (UniProt P49585) | 0.003 (inactive) |
| PEF1 (UniProt Q9UBV8) | 0.208 (inactive) |
| PITRM1 isoform 2 (UniProt Q5JRX3) | -0.38 (active) |
| PURA (UniProt Q00577) | -0.143 (inactive) |
| PPIL1 (UniProt Q9Y3C6) | -0.089 (inactive) |
| PIKFYVE (UniProt Q9Y2I7) | -0.061 (inactive) |
| PNPLA8 (UniProt Q9NP80) | -0.051 (inactive) |
| PNPLA2 (UniProt Q96AD5) | -0.395 (active) |
| PGGT1B (UniProt P53609) | 0.043 (inactive) |
| PI4K2A (UniProt Q9BTU6) | -0.244 (active) |
| PRPF40A (UniProt O75400) | -0.034 (inactive) |
| POLD1 (UniProt P28340) | -0.01 (inactive) |
